{"source": "paper PMC7862700", "about": "“An all-to-all approach to the identification of sequence-specific readers for epigenetic DNA modifications on cytosine”", "experiment_in_all_cases": "DAPPL (digital affinity profiling via proximity ligation, sequencing); 10 mM Tris-HCl pH 7.5, 50 mM NaCl, 1 mM DTT, 4% glycerol, room temperature, 30 min; GST-TFs on glutathione beads, 16-mer random dsDNA library, 0.1% formaldehyde crosslink after washing; high values mean tight binding", "conditions_in_all_cases": "protein: recombinant; tags: N-terminal GST; dsDNA, one strand shown", "key": {"ELF4": {"molecular_target": "ELF4 (Homo sapiens, UniProt Q99607 1-663)", "sequence (Q99607 whole entry, the tested form may be a part)": "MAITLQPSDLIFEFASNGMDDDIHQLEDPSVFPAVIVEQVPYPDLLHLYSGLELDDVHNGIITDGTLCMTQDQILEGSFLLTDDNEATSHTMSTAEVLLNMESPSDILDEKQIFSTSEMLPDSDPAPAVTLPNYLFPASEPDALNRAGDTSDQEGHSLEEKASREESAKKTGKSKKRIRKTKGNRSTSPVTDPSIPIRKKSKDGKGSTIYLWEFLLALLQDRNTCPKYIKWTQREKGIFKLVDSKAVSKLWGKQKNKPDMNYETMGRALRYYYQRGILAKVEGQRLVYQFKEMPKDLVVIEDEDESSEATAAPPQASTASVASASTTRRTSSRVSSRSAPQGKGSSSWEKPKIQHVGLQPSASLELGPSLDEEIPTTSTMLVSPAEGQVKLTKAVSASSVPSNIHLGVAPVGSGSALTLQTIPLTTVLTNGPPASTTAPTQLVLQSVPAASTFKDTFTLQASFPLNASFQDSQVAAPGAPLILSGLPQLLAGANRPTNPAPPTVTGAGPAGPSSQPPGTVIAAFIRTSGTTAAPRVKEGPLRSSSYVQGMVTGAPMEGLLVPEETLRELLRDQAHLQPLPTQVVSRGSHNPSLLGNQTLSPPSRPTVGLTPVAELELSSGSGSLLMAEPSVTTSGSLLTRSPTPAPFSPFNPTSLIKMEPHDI", "how_it_was_run": "(§1)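 Pools were built from human transcription factors expressed in yeast as GST fusions, captured on glutathione beads and DNA-barcoded, along with a tag-only sample. Incubation with 200 nmole of a 16-mer random double-stranded DNA library lasted 30 min at room temperature in Tris/NaCl/DTT/glycerol buffer, and was followed by washing, 0.1% formaldehyde crosslinking, proximity ligation, PCR amplification and Illumina NextSeq500 sequencing. Binding signal is the quotient of each hexamer's read frequency for a factor and its frequency for the tag-only sample.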"}, "ETV2": {"molecular_target": "T1, ETV2 (Homo sapiens, UniProt O00321 1-342)", "T1 sequence": "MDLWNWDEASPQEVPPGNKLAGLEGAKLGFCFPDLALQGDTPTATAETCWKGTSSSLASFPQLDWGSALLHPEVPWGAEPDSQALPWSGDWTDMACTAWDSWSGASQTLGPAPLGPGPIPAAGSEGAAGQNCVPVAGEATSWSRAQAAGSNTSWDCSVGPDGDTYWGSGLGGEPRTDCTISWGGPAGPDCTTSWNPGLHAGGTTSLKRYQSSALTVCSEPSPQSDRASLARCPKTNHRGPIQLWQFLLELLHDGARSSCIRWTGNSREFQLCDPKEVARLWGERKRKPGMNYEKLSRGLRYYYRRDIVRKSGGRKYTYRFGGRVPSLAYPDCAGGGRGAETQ", "how_it_was_run": "as §1"}, "ELF3": {"molecular_target": "T2, ELF3 (Homo sapiens, UniProt P78545 1-371)", "T2 sequence": "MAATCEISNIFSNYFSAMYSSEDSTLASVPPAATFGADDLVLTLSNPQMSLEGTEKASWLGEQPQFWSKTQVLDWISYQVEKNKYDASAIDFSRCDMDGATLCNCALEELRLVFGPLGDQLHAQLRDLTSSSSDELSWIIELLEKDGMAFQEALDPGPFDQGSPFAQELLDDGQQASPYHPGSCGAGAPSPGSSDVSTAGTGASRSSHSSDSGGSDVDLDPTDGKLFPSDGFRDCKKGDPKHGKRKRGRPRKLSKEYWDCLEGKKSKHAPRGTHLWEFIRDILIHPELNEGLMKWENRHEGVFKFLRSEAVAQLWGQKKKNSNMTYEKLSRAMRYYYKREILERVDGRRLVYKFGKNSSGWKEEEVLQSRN", "how_it_was_run": "as §1"}, "ETV1": {"molecular_target": "ETV1 (Homo sapiens, UniProt P50549 1-477)", "sequence (P50549 whole entry)": "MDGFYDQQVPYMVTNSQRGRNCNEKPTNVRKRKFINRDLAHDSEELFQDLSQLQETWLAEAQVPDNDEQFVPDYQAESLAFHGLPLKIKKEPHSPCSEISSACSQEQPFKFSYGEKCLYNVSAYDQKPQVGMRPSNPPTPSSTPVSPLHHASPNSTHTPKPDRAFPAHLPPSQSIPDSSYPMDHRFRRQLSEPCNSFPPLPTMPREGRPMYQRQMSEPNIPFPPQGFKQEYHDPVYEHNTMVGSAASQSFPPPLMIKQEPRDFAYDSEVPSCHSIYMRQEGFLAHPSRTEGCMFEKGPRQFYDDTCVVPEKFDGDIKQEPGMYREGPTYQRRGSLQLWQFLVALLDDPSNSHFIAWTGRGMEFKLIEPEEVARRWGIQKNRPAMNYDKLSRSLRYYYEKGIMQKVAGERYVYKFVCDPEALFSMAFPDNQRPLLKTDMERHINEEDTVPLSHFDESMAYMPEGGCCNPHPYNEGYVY", "how_it_was_run": "as §1"}, "ERF": {"molecular_target": "T3, ERF (Homo sapiens, UniProt P50548 1-548)", "T3 sequence": "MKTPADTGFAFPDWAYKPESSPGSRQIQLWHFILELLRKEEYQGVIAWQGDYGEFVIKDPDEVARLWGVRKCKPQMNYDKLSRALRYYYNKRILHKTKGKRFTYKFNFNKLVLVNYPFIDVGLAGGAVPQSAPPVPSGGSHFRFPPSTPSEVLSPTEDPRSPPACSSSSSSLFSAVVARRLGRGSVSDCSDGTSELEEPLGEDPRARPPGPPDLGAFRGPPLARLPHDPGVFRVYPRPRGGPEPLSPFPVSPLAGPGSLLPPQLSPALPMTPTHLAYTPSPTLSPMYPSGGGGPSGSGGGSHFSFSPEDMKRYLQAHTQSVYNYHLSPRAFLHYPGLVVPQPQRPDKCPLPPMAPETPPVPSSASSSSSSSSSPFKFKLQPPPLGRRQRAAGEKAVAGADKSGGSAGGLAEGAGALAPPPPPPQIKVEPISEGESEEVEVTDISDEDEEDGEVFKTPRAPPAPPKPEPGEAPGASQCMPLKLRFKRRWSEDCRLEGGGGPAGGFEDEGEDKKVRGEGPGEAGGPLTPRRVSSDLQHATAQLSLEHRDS", "how_it_was_run": "as §1"}, "ETV3L": {"molecular_target": "T4, ETV3L (Homo sapiens, UniProt Q6ZN32 1-361)", "T4 sequence": "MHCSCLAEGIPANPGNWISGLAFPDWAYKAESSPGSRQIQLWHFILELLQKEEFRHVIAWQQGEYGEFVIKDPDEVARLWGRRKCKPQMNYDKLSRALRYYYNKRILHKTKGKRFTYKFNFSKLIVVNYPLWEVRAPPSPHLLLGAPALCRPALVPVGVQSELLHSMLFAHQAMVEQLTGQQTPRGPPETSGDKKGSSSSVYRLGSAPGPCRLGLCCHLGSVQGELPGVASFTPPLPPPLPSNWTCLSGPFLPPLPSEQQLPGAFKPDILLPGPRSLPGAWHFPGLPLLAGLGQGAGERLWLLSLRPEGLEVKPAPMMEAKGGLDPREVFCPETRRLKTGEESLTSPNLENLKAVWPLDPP", "how_it_was_run": "as §1"}, "ETS2": {"molecular_target": "T5, ETS2 (Homo sapiens, UniProt P15036 1-469)", "T5 sequence": "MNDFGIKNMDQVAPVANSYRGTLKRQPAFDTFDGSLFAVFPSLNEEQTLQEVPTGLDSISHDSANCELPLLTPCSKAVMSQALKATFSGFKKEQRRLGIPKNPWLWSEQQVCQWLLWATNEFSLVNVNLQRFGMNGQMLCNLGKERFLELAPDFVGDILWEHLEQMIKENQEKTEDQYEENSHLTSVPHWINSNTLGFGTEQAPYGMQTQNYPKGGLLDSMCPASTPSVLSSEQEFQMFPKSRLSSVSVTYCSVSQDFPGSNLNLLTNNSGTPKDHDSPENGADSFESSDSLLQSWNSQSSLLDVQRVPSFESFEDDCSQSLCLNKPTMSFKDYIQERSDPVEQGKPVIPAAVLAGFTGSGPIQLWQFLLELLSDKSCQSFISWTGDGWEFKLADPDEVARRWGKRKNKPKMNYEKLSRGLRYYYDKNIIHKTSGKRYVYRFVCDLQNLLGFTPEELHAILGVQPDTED", "how_it_was_run": "as §1"}, "ETV7": {"molecular_target": "T6, ETV7 (Homo sapiens, UniProt Q9Y603 1-341)", "T6 sequence": "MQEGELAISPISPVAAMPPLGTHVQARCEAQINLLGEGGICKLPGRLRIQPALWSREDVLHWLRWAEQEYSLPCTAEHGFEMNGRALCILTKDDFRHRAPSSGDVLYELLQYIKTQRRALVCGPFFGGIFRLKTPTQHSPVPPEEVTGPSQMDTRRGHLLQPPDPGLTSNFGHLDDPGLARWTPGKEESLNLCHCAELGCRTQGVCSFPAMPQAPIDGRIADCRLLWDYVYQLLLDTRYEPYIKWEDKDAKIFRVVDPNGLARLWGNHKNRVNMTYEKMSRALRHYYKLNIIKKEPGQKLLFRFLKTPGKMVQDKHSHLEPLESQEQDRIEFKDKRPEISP", "how_it_was_run": "as §1"}, "ETV3": {"molecular_target": "T7, ETV3 (Homo sapiens, UniProt P41162-2 1-143)", "T7 sequence": "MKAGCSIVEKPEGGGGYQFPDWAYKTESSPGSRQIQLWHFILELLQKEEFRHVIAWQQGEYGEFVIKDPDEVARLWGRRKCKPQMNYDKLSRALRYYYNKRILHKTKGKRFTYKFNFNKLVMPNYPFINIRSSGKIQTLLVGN", "how_it_was_run": "as §1"}, "ETV6": {"molecular_target": "ETV6 (Homo sapiens, UniProt P41212 1-452)", "sequence (P41212 whole entry)": "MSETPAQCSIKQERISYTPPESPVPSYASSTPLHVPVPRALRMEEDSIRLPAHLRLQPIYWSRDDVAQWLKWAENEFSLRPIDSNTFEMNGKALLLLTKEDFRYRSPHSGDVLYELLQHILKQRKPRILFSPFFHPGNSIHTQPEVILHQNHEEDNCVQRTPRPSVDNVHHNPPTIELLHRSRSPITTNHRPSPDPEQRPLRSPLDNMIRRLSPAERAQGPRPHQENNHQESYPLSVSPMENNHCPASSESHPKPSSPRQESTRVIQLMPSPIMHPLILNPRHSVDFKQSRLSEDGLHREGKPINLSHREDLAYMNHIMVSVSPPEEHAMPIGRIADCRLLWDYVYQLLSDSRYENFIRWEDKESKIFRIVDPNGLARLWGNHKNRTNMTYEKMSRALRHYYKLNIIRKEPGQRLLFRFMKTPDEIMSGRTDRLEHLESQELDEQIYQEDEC", "how_it_was_run": "as §1"}}}
{"sequence": "TACCCC", "values": [{"measurement": "binding signal", "setting": "ELF4", "result": "1.15 fold enrichment (6-mer frequency, TF over GST control)"}, {"measurement": "binding signal", "setting": "ETV2", "result": "1.19 fold enrichment (6-mer frequency, TF over GST control)"}, {"measurement": "binding signal", "setting": "ELF3", "result": "1.04 fold enrichment (6-mer frequency, TF over GST control)"}, {"measurement": "binding signal", "setting": "ETV1", "result": "1.06 fold enrichment (6-mer frequency, TF over GST control)"}, {"measurement": "binding signal", "setting": "ERF", "result": "1.02 fold enrichment (6-mer frequency, TF over GST control)"}, {"measurement": "binding signal", "setting": "ETV3L", "result": "1.1 fold enrichment (6-mer frequency, TF over GST control)"}, {"measurement": "binding signal", "setting": "ETS2", "result": "1.21 fold enrichment (6-mer frequency, TF over GST control)"}, {"measurement": "binding signal", "setting": "ETV7", "result": "1.1 fold enrichment (6-mer frequency, TF over GST control)"}, {"measurement": "binding signal", "setting": "ETV3", "result": "1.09 fold enrichment (6-mer frequency, TF over GST control)"}, {"measurement": "binding signal", "setting": "ETV6", "result": "1.04 fold enrichment (6-mer frequency, TF over GST control)"}]}
